Measurements from PubChem BioAssay (Tox21).
Results filed as inconclusive are left out. Activity calls are given as the source filed them. The call rests on the fitted dose curve; in most records, active means well fitted curve in the direction sought with a large enough effect in the repeat runs; inconclusive means weak or mixed curves; inactive means no such curve, though single readings can be large; an effect the other way counts as inactive or inconclusive.

Key:
[1] = qHTS RealTime-Glo MT Cell Viability Assay in HepG2 cells - 40 hour (AID 1224870); further: nearly all actives have a fitted effect of over 50% in size
Summary of the method: (§1)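 HepG2 cells (600/well) mixed with RealTime-Glo MT reagent, settled 5 h at 37 C/5% CO2 before compound addition. Nonlytic NanoLuc luminescence from viable-cell prosubstrate reduction read repeatedly during 40 h treatment at 37 C.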

[2] = A CellTox Green Cytotoxicity Assay to monitor cytotoxicity in HEK293 cells - 40 hour (AID 1224871); further: nearly all actives have a fitted effect of over 45% in size
Summary of the method: (§2)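 Each value comes from one timepoint of a single continuous run in which HEK293 cells with CellTox Green were exposed to compound for up to 40 h at 37 C, dye fluorescence rising with cell death.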

[3] = qHTS RealTime-Glo MT Cell Viability Assay in HEK293 cells - 16 hour (AID 1224872); further: nearly all actives have a fitted effect of over 50% in size; further: potency means the concentration at half of the fitted maximal effect
Summary of the method: (§3)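 Tox21 10K qHTS, HEK293, 600 cells/well, RealTime-Glo reagent co-dispensed with cells; 5 h preincubation, compound by pintool, 37 C, luminescence at 0–40 h.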

[4] = qHTS RealTime-Glo MT Cell Viability Assay in HepG2 cells - 8 hour (AID 1224873); further: nearly all actives have a fitted effect of over 55% in size
Summary of the method: as §1

[5] = A CellTox Green Cytotoxicity Assay to monitor cytotoxicity in HEK293 cells - 24 hour (AID 1224875); further: series mostly up to about 77 µM; nearly all actives have a fitted effect of over 45% in size
Summary of the method: as §2

[6] = A CellTox Green Cytotoxicity Assay to monitor cytotoxicity in HepG2 cells - 16 hour (AID 1224876); further: nearly all actives have a fitted effect of over 45% in size
Summary of the method: (§4)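 Continuous culture of HepG2 cells with a membrane-impermeant DNA dye; rising fluorescence marks dead cells. Compound exposure lasted up to 40 h at 37 C, with reads every 8 h from 0 h.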

[7] = qHTS RealTime-Glo MT Cell Viability Assay in HepG2 cells - 32 hour (AID 1224877); further: nearly all actives have a fitted effect of over 55% in size
Summary of the method: (§5)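 Cells + NanoLuc/prosubstrate dispensed (600 cells/well) → 5 h at 37 C/5% CO2 → compounds in DMSO transferred → 40 h incubation at 37 C, luminescence read at 0, 8, 16, 24, 32, 40 h.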

[8] = A CellTox Green Cytotoxicity Assay to monitor cytotoxicity in HepG2 cells - 24 hour (AID 1224878); further: nearly all actives have a fitted effect of over 45% in size
Summary of the method: as §4

[9] = A CellTox Green Cytotoxicity Assay to monitor cytotoxicity in HepG2 cells - 40 hour (AID 1224879); further: nearly all actives have a fitted effect of over 40% in size
Summary of the method: as §4

[10] = qHTS RealTime-Glo MT Cell Viability Assay in HEK293 cells - 0 hour (AID 1224880); further: nearly all actives have a fitted effect of over 45% in size; further: potency means the concentration at half of the fitted maximal effect
Summary of the method: (§6)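 qHTS format; HEK293 cells with NanoLuc/prosubstrate reagent, 37 C/5% CO2 for 5 h pre-dosing; compounds 23 nL in DMSO; luminescence at each time point reflects viable cells.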

[11] = A CellTox Green Cytotoxicity Assay to monitor cytotoxicity in HepG2 cells - 0 hour (AID 1224882); further: nearly all actives have a fitted effect of over 35% in size
Summary of the method: as §4

[12] = A CellTox Green Cytotoxicity Assay to monitor cytotoxicity in HepG2 cells - 32 hour (AID 1224883); further: nearly all actives have a fitted effect of over 50% in size
Summary of the method: as §4

[13] = A CellTox Green Cytotoxicity Assay to monitor cytotoxicity in HEK293 cells - 8 hour (AID 1224884); further: nearly all actives have a fitted effect of over 35% in size
Summary of the method: as §2

[14] = qHTS RealTime-Glo MT Cell Viability Assay in HepG2 cells - 16 hour (AID 1224885); further: nearly all actives have a fitted effect of over 50% in size
Summary of the method: as §5

[15] = qHTS RealTime-Glo MT Cell Viability Assay in HEK293 cells - 24 hour (AID 1224886); further: nearly all actives have a fitted effect of over 50% in size; further: potency means the concentration at half of the fitted maximal effect
Summary of the method: as §3

[16] = qHTS RealTime-Glo MT Cell Viability Assay in HEK293 cells - 8 hour (AID 1224887); further: nearly all actives have a fitted effect of over 50% in size; further: potency means the concentration at half of the fitted maximal effect
Summary of the method: as §6

[17] = A CellTox Green Cytotoxicity Assay to monitor cytotoxicity in HEK293 cells - 16 hour (AID 1224888); further: nearly all actives have a fitted effect of over 35% in size
Summary of the method: as §2

[18] = qHTS RealTime-Glo MT Cell Viability Assay in HepG2 cells - 0 hour (AID 1224889); further: nearly all actives have a fitted effect of over 50% in size; further: potency means the concentration at half of the fitted maximal effect
Summary of the method: as §5

[19] = qHTS RealTime-Glo MT Cell Viability Assay in HEK293 cells - 40 hour (AID 1224874); details: RealTime-Glo luminescence; max response: stronger effect = lower value; further: nearly all actives have a fitted effect of over 50% in size
Summary of the method: as §6

[20] = A CellTox Green Cytotoxicity Assay to monitor cytotoxicity in HEK293 cells - 32 hour (AID 1224881); further: nearly all actives have a fitted effect of over 40% in size
Summary of the method: as §2
On the % scale 0 is the no-effect control and ±100 the full control effect.

NCCc1cnc[nH]1
inactive: Potency [1] | Potency [2] | Potency [3] | Potency [4] | Potency [5] | Potency [6] | Potency [7] | Potency [8] | Potency [9] | Potency [10] | Potency [11] | Potency [12] | Potency [13] | Potency [14] | Potency [15] | Potency [16] | Potency [17] | Potency [18]

CC(=O)Nc1c(I)cc(I)c(C(=O)O)c1I
inactive: Potency [1] | Potency [2] | Potency [3] | Potency [4] | max response [19] 7.77% | Potency [6] | Potency [7] | Potency [8] | Potency [9] | Potency [20] | Potency [12] | Potency [13] | Potency [14] | Potency [15] | Potency [16] | Potency [17] | Potency [18]

CCCC(=O)O[C@]1(C(=O)CO)CC[C@H]2[C@@H]3CCC4=CC(=O)CC[C@]4(C)[C@H]3[C@@H](O)C[C@@]21C
inactive: Potency [1] | Potency [2] | Potency [3] | max response [19] 0.181% | Potency [5] | Potency [6] | Potency [7] | Potency [8] | Potency [9] | Potency [20] | Potency [11] | Potency [13] | Potency [14] | Potency [15] | Potency [16] | Potency [17]
active: Potency [10] 10.7 µM | Potency [18] 2.13 µM

CC(C)OC(=O)c1ccccc1
inactive: Potency [1] | Potency [2] | Potency [3] | Potency [4] | Potency [6] | Potency [7] | Potency [9] | Potency [10] | Potency [20] | Potency [12] | Potency [13] | Potency [14] | Potency [15] | Potency [16] | Potency [17] | Potency [18]

CCn1ccnc1CC1COc2ccccc2O1 (stereo unspecified)
inactive: Potency [1] | Potency [2] | Potency [3] | max response [19] -26.6% | Potency [5] | Potency [6] | Potency [7] | Potency [8] | Potency [9] | Potency [10] | Potency [20] | Potency [11] | Potency [12] | Potency [13] | Potency [14] | Potency [15] | Potency [16] | Potency [18]

CCOC(=O)CC(C)=O
inactive: Potency [1] | Potency [2] | Potency [3] | Potency [4] | Potency [6] | Potency [7] | Potency [8] | Potency [9] | Potency [20] | Potency [11] | Potency [13] | Potency [14] | Potency [15] | Potency [16] | Potency [17] | Potency [18]

COC(=O)NN
inactive: Potency [1] | Potency [2] | Potency [3] | Potency [4] | Potency [5] | Potency [6] | Potency [7] | Potency [8] | Potency [9] | Potency [10] | Potency [20] | Potency [11] | Potency [12] | Potency [13] | Potency [14] | Potency [15] | Potency [16] | Potency [17] | Potency [18]

CCOC(=O)c1c(C)n(C)c2ccc(O)cc12
inactive: Potency [1] | Potency [2] | Potency [3] | Potency [4] | max response [19] -25.6% | Potency [6] | Potency [7] | Potency [8] | Potency [9] | Potency [10] | Potency [13] | Potency [14] | Potency [15] | Potency [16] | Potency [17] | Potency [18]

COc1ccc(CCN(C)CCCC(C#N)(c2cc(OC)c(OC)c(OC)c2)C(C)C)cc1OC (stereo unspecified)
active: Potency [3] 10.7 µM | Potency [15] 21.3 µM | Potency [16] 21.3 µM
inactive: Potency [1] | Potency [2] | Potency [4] | Potency [5] | Potency [6] | Potency [7] | Potency [8] | Potency [10] | Potency [20] | Potency [11] | Potency [12] | Potency [13] | Potency [14] | Potency [17] | Potency [18]

O=C(CCCN1CCC(O)(c2cccc(C(F)(F)F)c2)CC1)c1ccc(F)cc1
active: Potency [3] 19 µM | Potency [15] 16.9 µM | Potency [16] 15.1 µM
inactive: Potency [1] | Potency [2] | Potency [4] | Potency [5] | Potency [6] | Potency [7] | Potency [10] | Potency [20] | Potency [11] | Potency [13] | Potency [14] | Potency [17] | Potency [18]

O=Cc1cccc([N+](=O)[O-])c1
inactive: Potency [1] | Potency [2] | Potency [3] | max response [19] 5.4% | Potency [6] | Potency [7] | Potency [8] | Potency [9] | Potency [10] | Potency [20] | Potency [11] | Potency [13] | Potency [14] | Potency [15] | Potency [16] | Potency [17] | Potency [18]

COCCCOCCCOC
inactive: Potency [1] | Potency [2] | Potency [3] | max response [19] 6.62% | Potency [5] | Potency [6] | Potency [7] | Potency [10] | Potency [13] | Potency [14] | Potency [15] | Potency [16] | Potency [17] | Potency [18]

CC(=O)CC(C)C
inactive: Potency [1] | Potency [2] | Potency [3] | max response [19] 14.5% | Potency [5] | Potency [6] | Potency [7] | Potency [8] | Potency [9] | Potency [10] | Potency [20] | Potency [12] | Potency [13] | Potency [14] | Potency [15] | Potency [16] | Potency [17] | Potency [18]
